Hits are enriched below; roughly 5.9% of the tested compounds scored in any of these assays.
Gal4-VP16 FLuc = VP16 counterscreen qHTS for inhibitors of ROR gamma transcriptional activity. Drosophila S2 Gal4-VP16 UAS-luciferase, luminescence, 20 h. Potency, µM (titrated, usually from 53.6 µM), for inactives: at the highest dose activity, negative = inhibition, hits mostly inhibitors. 310,000 tested, 3.5% active. AID 2546, 2010;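 further: Gal4-VP16 expression switched on by copper sulfate through the metallothionein promoter; potency means the concentration at half of the fitted maximal effect; nearly all actives have a fitted effect of over 50% in size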
FBPA coupling cs = qHTS Assay for Inhibitors of Fructose-1,6-bisphosphate Aldolase from Giardia Lamblia: Coupling assay counterscreen | 290,000 tested, 0.67% active | coupling enzyme system counterscreen, AmpLite Red fluorescence | activity change, negative = inhibition, % at 58.2 µM, hits read low; in the data active means activity change below about -30%
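Compounds tested against the coupling enzymes alone at 57.5 uM final; readout was AmpLite Red fluorescence (525/598 nm) after 20 min at RT.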
TrxR1 inh = qHTS Assay for Inhibitors of Mammalian Selenoprotein Thioredoxin Reductase 1 (TrxR1): qHTS. AID 588453, 2011. recombinant rTrxR1, NADPH fluorescence consumption, selenite substrate. 390,000 tested, 1% active. Potency, µM (series often up to 114 µM), for inactives: top-dose activity change, negative = inhibition, actives largely listed as inhibitors. Thioredoxin reductase 1, cytoplasmic (Rattus norvegicus), O89049; further: potency means the concentration at half of the fitted maximal effect; nearly all actives have a fitted effect of over 65% in size
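Rat TrxR1 (90 nM in the dispensed reagent) was pre-reduced with 400 uM NADPH for 5 min at room temperature, then incubated with compound for 15 min. After 400 uM selenite was added, NADPH fluorescence (Ex 340/Em 450 nm) was followed for 8 min.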
RORg inh = qHTS for inhibitors of ROR gamma transcriptional activity; Nuclear receptor ROR-gamma (Mus musculus), P51450; Drosophila S2 Gal4-RORgamma UAS-luciferase reporter, 20 h; Potency, µM (doses to about 53.6 µM), without a hit: top-dose activity change, negative = inhibition, most hits filed as inhibitors; 310,000 tested, 5.4% active; AID 2551, 2010; further: potency means the concentration at half of the fitted maximal effect; nearly all actives have a fitted effect of over 60% in size
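A Gal4/UAS one-hybrid system in insect cells: metallothionein-promoter Gal4–ROR gamma fusion plus Photinus luciferase reporter. Copper sulfate 700 uM final, 20 hr ambient incubation, luminescent detection after 10 min with reagent.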
TrxR1 substrate = qHTS Assay for Substrates of Mammalian Selenoprotein Thioredoxin Reductase 1 (TrxR1): qHTS; Thioredoxin reductase 1, cytoplasmic (Rattus norvegicus), O89049; Potency, µM (highest dose often 114 µM), for the others: at the top dose activity change, negative = substrate turnover; purified TrxR1 substrate turnover, NADPH consumption readout; 390,000 tested, 0.01% active; further: potency means the concentration at half of the fitted maximal effect; nearly all actives have a fitted effect of over 50% in size
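Rat TrxR1, dispensed at 90 nM, was prereduced with 400 uM NADPH (final) for 5 min at ~22 deg C, then incubated with compound 15 min before 400 uM selenite. A first-read NADPH fluorescence drop versus no-compound background flagged substrates.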
GALK inhibitor = qHTS Assay for Inhibitors of Human Galactokinase (GALK). P51570. 270,000 tested, 0.007% active. Potency, µM (doses to about 57.5 µM), for inactives: at the highest dose activity change, negative = inhibition, usual class: inhibitors. Purified GALK, Kinase-Glo residual ATP luminescence; further: potency means the concentration at half of the fitted maximal effect
Target sequence (P51570 whole entry, looked up): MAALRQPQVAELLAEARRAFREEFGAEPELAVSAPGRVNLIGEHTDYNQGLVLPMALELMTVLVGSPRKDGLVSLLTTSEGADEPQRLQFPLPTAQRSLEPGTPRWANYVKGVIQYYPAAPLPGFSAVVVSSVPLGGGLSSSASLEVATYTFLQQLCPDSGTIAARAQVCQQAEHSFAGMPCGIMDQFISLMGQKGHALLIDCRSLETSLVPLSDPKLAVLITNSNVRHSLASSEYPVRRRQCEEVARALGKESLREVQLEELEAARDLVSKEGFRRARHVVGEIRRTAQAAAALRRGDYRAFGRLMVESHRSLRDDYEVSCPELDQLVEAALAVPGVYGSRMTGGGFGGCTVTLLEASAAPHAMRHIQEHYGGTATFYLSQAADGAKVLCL
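The enzyme phosphorylates galactose (100 uM) using ATP (35 uM); inhibition is detected as higher residual ATP, quantified by bioluminescence after 1 h reaction at room temperature, pH 8.0.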
* = called active by the depositor; u = inconclusive; x = not tested or not shown; [ ] = another dose, or the depositor's remark. Unless noted, the call rests on the fitted dose curve; in most records, active means well fitted curve in the direction sought with a large enough effect; inconclusive means small, poorly fitted or top-dose-only effect, or another doubt; inactive means no such curve, though single readings can be large; an effect the other way counts as inactive or inconclusive. On the % scale 0 is the no-effect control and ±100 the full control effect.

SMILES | Gal4-VP16 FLuc | FBPA coupling cs | TrxR1 inh | RORg inh | TrxR1 substrate | GALK inhibitor
O=c1cc(-c2ccco2)oc2c1ccc1ccccc12 | -3% | 2 | 22%[11.4 µM] | 10% | 11%[11.4 µM] | -2%
Clc1ccc(CNc2ccc(CNc3ncn[nH]3)cc2)cc1 | 2% | -4 | -1% | 36% | -4% | -2%
COc1ccc(CNc2nc(-c3ccccc3OC)nc3ccccc23)c(OC)c1 | u | 0 | x | 13µM* | x | x
CCCCOP(=O)(c1ccc(N(C)C)cc1)C(O)c1c(Cl)cccc1Cl (configuration not stated) | -4% | 3 | 12%[57.1 µM] | -3% | 15%[57.1 µM] | x
COc1ccc(Nc2nc(N)nc(CN3CCOCC3)n2)cc1 | -3% | 1 | -9% | 25% | 8% | 4%
CCOc1cc(C(Nc2cc(C)ccn2)c2ccc3cccnc3c2O)ccc1OC (configuration not stated) | x | x | 1.3µM* | x | -7% | x
OCCNC(=S)Nc1ccc2nsnc2c1 | 27% | -47* | -10% | -14% | -4% | -2%
Cc1ccc(OCC(=O)NC(=S)Nc2ccccn2)c(Br)c1 | 11µM* | x | 37% | 10µM* | 11% | 1%
COc1c(C(=O)NC(=S)Nc2nnn(C)n2)cc2ccccc2c1Br | 4µM* | -2 | 7% | 2.5µM* | -8% | 4%
CCCCCCn1nc(C(=O)Nc2nc3c(s2)CCCC3)c2ccccc2c1=O | -21% | 2 | -13% | 10µM* | -13% | 0%
NCCCCCCCCCCNS(=O)(=O)c1cccc2c(Cl)cccc12 | 32µM* | 3 | 7% | u | 2% | x
CC(C)OC(=O)CSc1ncnc2c1cnn2Cc1ccccc1 | 4% | 1 | -5%[57.1 µM] | 1%[10 µM] | -14%[57.1 µM] | 6%
C=CCn1c(Cc2nc3ccc(Cl)cc3[nH]2)n[nH]c1=S | -29% | -8 | -37% | u | 9%[57.1 µM] | 1%
C[C@H]1[C@H](C)CC[C@]2(C(=O)O)CC[C@]3(C)C(=CC[C@@H]4[C@@]5(C)C[C@@H](O)[C@H](O)C(C)(C)[C@@H]5CC[C@]43C)[C@H]12 | u | 6 | 3%[57.1 µM] | 10µM* | -12%[57.1 µM] | x
COc1cc(C(=O)O/N=C(\N)c2ccccn2)cc(OC)c1OC | 26% | 4 | 15% | -39% | 1% | 2%
O=C(c1cccs1)[C@@H]1[C@@H]2C(=O)N(Cc3ccc4c(c3)OCO4)C(=O)[C@@H]2C2c3ccccc3C=CN21 (some centres not stated) | 2% | -38* | x | -11% | x | -4%
N#Cc1ccccc1OCC(=O)OCC(=O)NC1CCCCCC1 | x | x | 5% | x | 7% | x
CCOc1ccccc1NC(=O)c1ccc(C(=O)Nc2ccccc2OCC)cc1 | x | x | -16% | x | -1% | x
CC1(C)COC(/C=C/c2cccc([N+](=O)[O-])c2)=N1 | 1.4µM* | 1 | u | u | 9%[57.1 µM] | -1%
N#Cc1cccc(CS(=O)(=O)c2nnnn2C2CCCCC2)c1 | 6% | -1 | x | -42% | x | x
Cc1cc(=O)n(C)c(=O)n1CCCCCCOc1cccc([N+](=O)[O-])c1 | u | 1 | 7% | 2% | -1% | 0%
Cc1ccc(CN2CC(C(=O)NC(c3nc4ccccc4[nH]3)C(C)C)CC2=O)cc1 (configuration not stated) | x | x | 14% | x | -2% | x
O=[N+]([O-])c1ccc(O)c(/C=N/Nc2ccccn2)c1 | 11µM* | 8 | -9% | 10µM* | -9% | 1%
S=c1[nH]nc(-c2ccco2)n1-c1ccccc1Cl | 18µM* | 1 | -8%[57.1 µM] | 6.3µM* | 7%[57.1 µM] | -3%
O=C1C(Nc2ccccc2)=C2CCCC=C2N1c1ccccc1 | -4% | 2 | 0%[57.1 µM] | -36% | 7% | -2%
SMILES | Gal4-VP16 FLuc | FBPA coupling cs | TrxR1 inh | RORg inh | TrxR1 substrate | GALK inhibitor
COc1ccc(C(C)NC(=O)c2cccc([N+](=O)[O-])c2)cc1OC (configuration not stated) | -8% | -3 | 14% | 13% | 1% | -2%
COc1ccc(-c2nc(-c3ccncc3)no2)cc1 | -13% | 3 | 8% | -36% | 1% | 2%
O=C(NC(=S)Nc1ccc2oc(=O)ccc2c1)c1cccc(Cl)c1 | -10% | 1 | 0% | 2.8µM* | -6% | -1%
COc1ccc(C(c2c(O)cc(C)n(Cc3ccco3)c2=O)N2CCN(c3ccccc3)CC2)cc1 (configuration not stated) | x | x | 16µM* | x | 4%[57.1 µM] | x
COc1ccc(N=Nc2n(C)c3ccccc3[n+]2C)cc1 | 2µM* | -27 | x | 1.1µM* | x | 13%
Nc1ccc(C(=O)OCC(=O)NC2CC2)cc1[N+](=O)[O-] | 2% | -1 | 17% | 13% | 0% | 0%
Cc1cc2ccccc2cc1C(=O)c1ccccc1 | x | x | -6% | x | -6% | x
CC(C)c1ccc(O)c(NC(=S)NC(=O)c2ccc3c(c2)OCO3)c1 | 1.4µM* | x | 18% | 0.56µM* | -5% | -5%
O=C1c2cccc3cc([N+](=O)[O-])cc(c23)C(=O)N1/N=C/c1ccc(O)cc1O | u | -3 | -8% | -24% | -6% | -3%
O=C(CCC(=O)Nc1ccc(Br)cc1)N/N=C/c1ccccc1O | u | 3 | -1% | u | -2% | 13%
CC1=NN(c2nc(-c3ccc(F)cc3)cs2)C(=O)C1 | -8% | 1 | 11% | 13µM* | -6% | -5%
CCN(CC)S(=O)(=O)c1ccc2oc(C(=O)NC(C)C)c(C)c2c1 | -1% | 0 | 6% | 7% | -2% | 0%
CCCCC1=NN2C(=N)CC(=O)N=C2S1 | 1% | 2 | -16% | 10µM* | 1% | -3%
Cc1ccc(C)c(S(=O)(=O)N2CCN(Cc3ccc(O)c4ncccc34)CC2)c1 | 3.2µM* | 1 | -3% | 2µM* | 0% | 12%
CS(=O)(=O)c1ccc(-n2nnc3ccccc32)c([N+](=O)[O-])c1 | -7% | -1 | 27% | -26% | 2% | -3%
C=C[C@](C)(O)CCC1C(=C)CC(OC(C)=O)C2C(C)(C)CCCC12C (some centres not stated) | -17% | 0 | x | 1.1µM* | x | x
CCC(=O)Nc1ccc(/C(C)=N/NC(=O)c2c(-c3ccccc3Cl)noc2C)cc1 | -21% | 3 | 13% | 3% | 8% | 2%
CC(C)N1C/C(=C/c2cccnc2)C(=O)/C(=C/c2cccnc2)C1 | u | 2 | u | u | 3% | x
Cc1ccc(C(=O)Nc2nccs2)cc1 | -8% | -4 | 17%[57.1 µM] | u | 5% | 13%
COc1ccc(CNC(=O)c2sc3nc4n(c(=O)c3c2C)CCCCC4)cc1 | x | x | 7.1µM* | x | 23% | x

Bioassay records (PubChem)
